# Compounds without any hit were thinned out: in the full panel of roughly 83,000, 20% have a hit.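 Cells were grown in 96-well plates and exposed to the test compound at a single concentration for 48 hours; results are reported as percent growth, with values below 10 considered active.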 Values without a mark were called inactive. Activity calls are given as the source filed them.
# System: HL-60(TB) leukemia
# Test: NCI-60 one-dose screen, 48 h (100 = growth as untreated, 0 = no growth, -100 = all killed)
# Conditions: 10 µM unless noted
row,SMILES,growth
1,COc1ccc(-c2cc(-c3ccc(Cl)cc3)c(C#N)c(=O)n2Cc2ccc(C(=O)Nc3ccccc3N)cc2)cc1,84.7%
2,COC1C(O)CC(OC2CC(OC3CC(O[C@@H]4C(=O)c5c(cc6cc(OC7CC(OC8CC(O)C(O)C(C)O8)C(O)C(C)O7)c(C)c(O)c6c5O)CC4[C@H](OC)C(=O)C(C)=O)OC(C)C3O)OC(C)C2O)OC1C (stereo not given in full),-18.6% (active)
3,O=C(Nc1ccc(Cl)c(Cl)c1)OCn1ncc2ccc([N+](=O)[O-])cc21,96.3%
4,OC(COc1ccccc1)CN1CCN(c2ccc(Cl)cc2)CC1 (stereo not given),83.3%
5,CC(=O)C(/C=N/C(N)=O)=C(/C)O,104%
6,CCOC(=O)C(=CNc1ccccc1Cl)C(=O)OCC,86.4%
7,O=C(O)c1ccc(NC(=O)c2cccc(Nc3ccnc(C(F)(F)F)c3)c2)cc1,94.1%
8,N#CC1=C(N)Oc2c(c(N)nn2-c2ccccc2)C1c1ccc(Cl)cc1Cl (stereo not given),96.5%
9,Clc1cccc(-c2nc(-c3cccs3)no2)c1,98.4%
10,COc1cc(NC(=O)CCSc2nc3ccc(Cl)cc3c(=O)n2Cc2ccccc2)cc(OC)c1OC,99.6%
11,CN1CCN(c2ccc3c(c2)nc(NNC(=O)c2cnccn2)c2cccn23)CC1,-9.26% (active)
12,O=c1c(/C=C/c2c(O)ccc3ccccc23)nnc2sc(-c3cccc([N+](=O)[O-])c3)nn12,11.2%
13,COc1ccccc1/C=N\Nc1ccc([N+](=O)[O-])cn1,89.5%
14,COc1cc(-c2cc3cc(O)ccc3oc2=O)cc(OC)c1OC,85%
15,CCOC(=O)[C@@H]1CSC(CC)=C(C(=O)O)N1,-17.3% (active)
16,CCOc1c(OC)cc2c(c1O)C(=O)N[C@@H]1[C@@H](O)[C@@H](O)[C@H](O)C[C@@H]21,100%
17,Nc1nonc1-c1nc2ccccc2n1CC(=O)Nc1ccc2c(c1)COC2=O,100%
18,Cc1ccc2[nH]c(=O)c3c(c2c1)OC(N)=C(C#N)C31c2cc(Br)ccc2-c2ccc(Br)cc21,85.7%
19,CN(C)CC1(C)Cc2ccsc2C1O (stereo not given),93%
20,C=CCOc1ccc2c(c1)CC[C@@H]1[C@@H]2CC[C@@]2(C)[C@H]1CC[C@]2(C)O,74.6%
21,COc1ccc(S(=O)(=O)n2cc(C3OC(c4cc(OC)c(OC)c(OC)c4)=NN3C(C)=O)c3ccccc32)cc1OC (stereo not given),111%
22,NCC(=O)CCC(=O)O,132%
23,CC1=NN(c2ccccc2Cl)C(=O)/C1=C\c1cn(S(=O)(=O)c2ccc(C)cc2)c2ccccc12,114%
24,COc1ccc(Cn2c(SC)nc(=O)n(Cc3ccc(Cl)cc3)c2=O)cc1,94.2%
25,CC/C(=C(/c1ccc(Cl)cc1)c1ccc(OCCN(CC)CC)cc1)c1ccc(OC)cc1,33.3%
